Measured values as given in PubChem BioAssay (NCATS).
Records with an inconclusive call do not appear. Calls of active or inactive are those of the source. Calls follow the shape of the dose curve; as a rule, active = well fitted inhibition curve with a large enough effect; inconclusive = small, poorly fitted or top-dose-only effect; inactive = no such curve, though single readings can be large or run the other way.

Molecular target: Cytochrome P450 2C19 (Homo sapiens) (UniProt P33261)
Test: qHTS Assay for Inhibitors and Substrates of Cytochrome P450 2C19 (AID 899); also: nearly all actives have a fitted effect of over 60% in size
Details: recombinant CYP2C19, luciferin-H EGE luminescence; series mostly up to 57.1 µM; activity, negative = inhibition: at the top concentration
Description: NIH Molecular Libraries Screening Centers Network [MLSCN]
NIH Chemical Genomics Center [NCGC]
The P450 gene superfamily is involved in the metabolism and clearance of xenobiotics. This assay used human CYP2C19 to measure the hydroxylation of ethylene glycol ester of 6' deoxyluciferin (Luciferin-H EGE; […]) to luciferin. The luciferin is then measured by luminescence after the addition of a luciferase detection reagent. Luciferin-H EGE concentration in the assay was equal to its KM for CYP2C19. Inhibitors and some substrates limit the production of luciferin, and decrease measured luminescence.
NCGC Assay Protocol Summary:
Two uL of enzyme and substrate mix (final concentrations: 5nM CYP2C19, 10uM Luciferin-H EGE, 50mM KPO4) were dispensed into a white, solid bottom 1536-well microtiter plate. 23nL of compound was transferred by a pin tool. The plate was incubated at 37C for 10 min. Two uL of an NADPH regeneration solution (Promega supplied reagent) was dispensed and the reaction was allowed to continue for 60 min at 37C. Then the reaction was stopped by reconstituted luciferin detection buffer. After another 20 min of incubation the plate was read on the ViewLux (Perkin Elmer) at 60 sec exposure and 2x2 binning. This protocol was carried out with Promega-Glo reagents and further information can be found at http://www.promega.com/tbs/tb325/tb325.pdf. Data were normalized to the to AC100 inhibition (57uM ketoconazole).
Keywords: P450, CYP2C19, Luciferase, MLSMR, MLSCN, NIH Roadmap, qHTS, NCGC
% is scaled to controls: 0 for no effect and ±100 for the full control effect; potency is read from the fitted curve at half-maximal effect.

Chain of Cytochrome P450 2C19 (Homo sapiens) (P33261 whole entry, looked up): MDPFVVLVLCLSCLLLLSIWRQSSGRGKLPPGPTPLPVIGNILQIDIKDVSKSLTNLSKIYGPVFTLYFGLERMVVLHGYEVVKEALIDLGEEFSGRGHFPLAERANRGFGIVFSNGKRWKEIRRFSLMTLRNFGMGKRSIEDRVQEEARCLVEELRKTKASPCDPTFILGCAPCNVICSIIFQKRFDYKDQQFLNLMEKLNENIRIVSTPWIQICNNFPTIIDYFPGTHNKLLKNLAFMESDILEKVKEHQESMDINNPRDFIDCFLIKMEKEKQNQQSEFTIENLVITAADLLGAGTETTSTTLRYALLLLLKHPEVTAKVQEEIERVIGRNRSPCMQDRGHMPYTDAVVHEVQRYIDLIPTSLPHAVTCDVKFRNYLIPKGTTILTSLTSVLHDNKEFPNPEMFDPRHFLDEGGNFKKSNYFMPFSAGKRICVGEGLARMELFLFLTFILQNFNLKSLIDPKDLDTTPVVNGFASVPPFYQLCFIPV

Potency, active:
CCCC/C=C/C(NC(=O)c1ccccc1)c1ccccc1 (stereo not given) 7.94 µM
COC(=O)[C@@]1(Cc2ccccc2)[C@H]2c3cc(C(=O)N4CCCC4)n(Cc4cccc5ccccc45)c3C[C@H]2CN1C(=O)c1ccccc1 2.51 µM
COc1ccc2c(=O)cc(-c3ccc(O)cc3)oc2c1 7.94 µM
FC(F)(F)c1ccccc1-c1nc(Nc2ccncc2)c2ccccc2n1 2 µM
COC(=O)[C@@]1(Cc2ccccc2)[C@H]2c3cc(C(=O)N4CCCC4)n(Cc4ccsc4Br)c3C[C@H]2CN1C(=O)c1ccccc1 2.51 µM
COc1cccc(-c2cc(=O)c3cc(O)ccc3o2)c1 25.1 µM
Cc1c(-c2ccccc2)oc2cc(O)ccc2c1=O 0.126 µM
COc1cccc2oc(-c3ccc(O)cc3)cc(=O)c12 10 µM
CCCC[C@@H]1C[C@H]1C(NC(=O)c1ccco1)c1ccccc1 (stereo not given in full) 1.26 µM
Cc1ccc(C[C@H](Cc2nc3ccccc3[nH]2)c2nc3ccccc3[nH]2)cc1 5.01 µM
COc1ccc([C@@H]2OC[C@]3(COC(C)=O)[C@H](C)C=C(C)[C@@H]2[C@H]3C)cc1 6.31 µM
COc1ccccc1-c1oc2ccccc2c(=O)c1OC 7.94 µM
C[C@@H](C(=O)Nc1ccc2ccccc2c1)[C@@H]1C[C@@]1(C)[C@@H](NC(=O)OCc1ccccc1)c1ccccc1 3.16 µM
C[C@@H](C(=O)NCCc1c[nH]c2ccccc12)[C@@H]1C[C@@]1(C)[C@@H](NC(=O)OCc1ccccc1)c1ccccc1 0.794 µM
CCCC[C@@H]1C[C@H]1C(NC(=O)c1cccnc1)c1ccc(Cl)cc1 (stereo not given in full) 2 µM
CC(C)C1=CC2=CC[C@H]3[C@@](C)(CCC[C@]3(C)C(=O)O)[C@@H]2CC1 25.1 µM
COc1cccc(-c2oc3ccccc3c(=O)c2O)c1 6.31 µM
COc1ccc2nc3c(cc2c1)Cc1ccccc1-3 2.51 µM
COC(=O)[C@@]1(Cc2ccccc2)[C@H]2c3cc(C(=O)N4CCCC4)n(Cc4ccc(C)o4)c3C[C@H]2CN1C(=O)c1ccccc1 2.51 µM
COC(=O)[C@H]1C[C@@H]1[C@H](NC(=O)OCc1ccccc1)c1ccccc1 3.16 µM
CC(C)(C)c1cc(Br)c(O)c(CN(Cc2cc(C(C)(C)C)cc(Br)c2O)C2CCCCC2)c1 0.631 µM

activity, negative = inhibition, inactive:
CC(C)C[C@@H](CC(=O)N[C@@H](CCC(=O)O)CC(=O)O)NC(=O)[C@@H]1CNCC[C@H]1NC(=O)C[C@@H](NC(=O)C[C@H](CO)NC(=O)[C@@H]1CCCC[C@H]1N)C(C)C -19.6%
O=C(/C=C\c1ccc(O)c(O)c1)O[C@H]1C[C@@](O)(C(=O)O)C[C@H](O)[C@@H]1O 38.6%
CC(C)C[C@@H](CC(=O)N[C@@H](CCC(=O)O)CC(=O)O)NC(=O)[C@@H]1CNCC[C@H]1NC(=O)C[C@@H](NC(=O)C[C@H](Cc1c[nH]c2ccccc12)NC(=O)[C@@H]1CCCC[C@H]1N)C(C)C -8.34%
NCCC[C@@H](CC(=O)N[C@@H]1CCCC[C@H]1C(=O)N[C@H](CC(=O)N[C@@H](CCC(=O)O)CC(=O)O)Cc1c[nH]c2ccccc12)NC(=O)C[C@H](Cc1ccccc1)NC(=O)[C@@H]1CNCC[C@H]1N -25.1%
CC(C)C[C@@H](CC(=O)N[C@H](CC(=O)N[C@@H]1CCCC[C@H]1C(=O)N[C@H](CC(=O)N[C@@H](CCC(=O)O)CC(=O)O)Cc1ccccc1)C(C)C)NC(=O)[C@@H]1CNCC[C@H]1N 15.8%
NCCC[C@@H](CC(=O)N[C@@H]1CCNC[C@H]1C(=O)N[C@H](CC(=O)N[C@@H](CCC(=O)O)CC(=O)O)Cc1c[nH]c2ccccc12)NC(=O)C[C@H](CO)NC(=O)[C@@H]1CCCC[C@H]1N -30.6%
O=c1ccn([C@H]2O[C@H](CO)[C@@H](O)[C@@H]2O)c(=O)[nH]1 -16.2%
OC[C@@H]1O[C@@H](n2cnc3c(NCCc4ccccc4)ncnc32)[C@@H](O)[C@H]1O 38.5%
CC(C)C[C@@H](CC(=O)N[C@@H](CCCN)CC(=O)N[C@@H]1CCCC[C@H]1C(=O)N[C@H](CC(=O)N[C@@H](CCC(=O)O)CC(=O)O)CC(C)C)NC(=O)[C@@H]1CCCC[C@H]1N -31.1%
CC1=C(\C=C/C(C)=C/C=C\C(C)=C\CO)C(C)(C)CCC1 -33.3%
CC(C)[C@@H](CC(=O)N[C@@H]1CCCC[C@H]1C(=O)N[C@H](CC(=O)N[C@@H](CCC(=O)O)CC(=O)O)Cc1ccccc1)NC(=O)C[C@H](CO)NC(=O)[C@@H]1CNCC[C@H]1N -25.4%
CC(=O)OC[C@@H]1O[C@@H](Oc2cc(OC(C)=O)c3c(=O)cc(-c4ccc(OC(C)=O)c(OC(C)=O)c4)oc3c2)[C@H](OC(C)=O)[C@H](OC(C)=O)[C@@H]1OC(C)=O -25.2%
Nc1ccccc1C(=O)C[C@@H](N)C(=O)O 45.4%
O=c1c(O)c(-c2ccc(O)cc2)oc2ccc(O)cc12 -19.5%
CC(C)C[C@@H](CC(=O)N[C@@H](CCC(=O)O)CC(=O)O)NC(=O)[C@@H]1CCCC[C@H]1NC(=O)C[C@H](CCCN)NC(=O)C[C@H](CO)NC(=O)[C@@H]1CNCC[C@H]1N -35.5%
CC(C)C[C@@H](CC(=O)N[C@@H](CCC(=O)O)CC(=O)O)NC(=O)[C@@H]1CCCC[C@H]1NC(=O)C[C@@H](NC(=O)C[C@H](CO)NC(=O)[C@@H]1CNCC[C@H]1N)C(C)C 15.8%
CCN1CCC[C@@H]1CNC(=O)c1c(OC)ccc(I)c1O 45.9%
CC(C)[C@@H](CC(=O)N[C@@H]1CCNC[C@H]1C(=O)N[C@H](CC(=O)N[C@@H](CCC(=O)O)CC(=O)O)Cc1ccccc1)NC(=O)C[C@H](Cc1c[nH]c2ccccc12)NC(=O)[C@@H]1CCCC[C@H]1N -42.6%
CC[C@H]1C2=C3C(CC[C@H]4C(OC)OC[C@](C)([C@@H]34)N(C(=O)OC(C)(C)C)C2)C(CO)C1CO (stereo not given in full) -35.5%
